High-throughput results deposited in PubChem by several laboratories.
An excerpt weighted towards active compounds, which were near 4.7% of everything screened.
Efflux pump inh: inhibitors of Candida antifungal efflux pumps expressed in yeast; AID 485275; 0.44% of 330,000 active; S. cerevisiae Candida pump triplex, Nile Red efflux; inhibition, % at 10 µM;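 active = plate passing quality check with inhibition over a set limit, or well fluorescence over plate mean plus 4 SD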;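 also: Nile Red retained in pooled yeast measured as flow cytometry median fluorescence; 0% = buffer negative control and 100% = Enniatin B positive control; higher means more Nile Red kept so more efflux inhibition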
ALR inh: human ALR oxidase inhibition via reduced H2O2; P55789; purified ALR, DTT oxidation, H2O2 HRP-luminol luminescence; inhibition, % (concentration not given with the values); 3.8% of 290,000 active; AID 485317;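 active = mean replicate inhibition above about 79%, with every replicate also reaching it, limit read from the data; inconclusive = only one of the two criteria met; inactive = mean below limit and not every replicate reaching it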
PABP1 MLLE inh: inhibitors of microRNA-mediated deadenylation, human PABP1 MLLE binding; 0.36% of 360,000 active; inhibition, % at 20 µM; P11940; GST-MLLE / FITC-PAM2 fluorescence polarization; in the data active = inhibition above about 35%, passing the limit was not always enough;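 also: plate controls were DMSO wells with GST-MLLE for no effect and wells lacking GST-MLLE protein for full effect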
Target sequence (P11940 whole entry, looked up): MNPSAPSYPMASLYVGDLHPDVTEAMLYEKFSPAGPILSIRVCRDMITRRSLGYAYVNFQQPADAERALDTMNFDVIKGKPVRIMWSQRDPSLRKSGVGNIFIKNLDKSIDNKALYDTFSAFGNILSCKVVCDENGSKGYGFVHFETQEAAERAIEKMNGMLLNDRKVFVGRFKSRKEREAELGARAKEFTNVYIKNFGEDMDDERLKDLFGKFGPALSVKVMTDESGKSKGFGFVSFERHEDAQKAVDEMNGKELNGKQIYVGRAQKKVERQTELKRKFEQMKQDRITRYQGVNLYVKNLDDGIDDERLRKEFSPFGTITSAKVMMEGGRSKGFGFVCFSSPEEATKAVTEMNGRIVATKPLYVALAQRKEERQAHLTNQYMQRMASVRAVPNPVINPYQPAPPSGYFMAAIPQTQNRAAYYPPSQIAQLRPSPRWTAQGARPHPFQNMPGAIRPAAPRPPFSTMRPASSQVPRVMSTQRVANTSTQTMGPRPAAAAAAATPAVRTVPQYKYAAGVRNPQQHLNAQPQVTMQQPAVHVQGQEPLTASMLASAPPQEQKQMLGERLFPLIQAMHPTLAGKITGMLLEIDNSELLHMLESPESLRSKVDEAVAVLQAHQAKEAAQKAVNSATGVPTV
UBC9 SUMO inh: SUMOylation inhibition; P63279; HTRF SUMOylation assay, SAE1/SAE2 + UBC9, in vitro; inhibition, % at 35 µM; 0.36% of 290,000 active; AID 2006; in the data active = inhibition above about 50%, passing the limit was not always enough; inconclusive = no clear call, values can overlap the other calls
eIF4H inh: inhibitors of RNA binding by human eIF4H; eIF4H fluorescence polarization binding assay; inhibition, % at 35 µM; Q15056; 0.94% of 290,000 active; AID 2012;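 also: calls also rest on retests at 20 µM and on dose response follow-up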
PABP FP inh: blocks human PABP binding to poly(A) RNA; 1% of 290,000 active; fluorescence polarization; inhibition, % at 35 µM; P11940; AID 2014;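 also: calls also rest on retests at 20 µM and on dose response follow-up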
* marks the source's active call; other numbers are inactive results; ? = inconclusive; nt = no result shown. Unless noted, no rule for the calls is given here.

SMILES	Efflux pump inh	ALR inh	PABP1 MLLE inh	UBC9 SUMO inh	eIF4H inh	PABP FP inh
COc1cccc(C(=O)NC(=S)Nc2ccc(Cl)cc2C(=O)O)c1	-0.2	97.4*	13.5	12.8	8.5	7.6
CC(C)[N+](C)(C)CC(O)CN(c1ccccc1)c1ccccc1 (stereo unspecified)	0.0	98.3*	-128.4	4.8	-3.9	66.2*
Cc1ccc(C(=O)Nc2ccc(O)cc2C(=O)O)cc1C	0.0	97.7*	-13.0	-1.3	0.6	20.3
CCOC(=O)/C(=C/C=C1\Sc2ccccc2N1CC)C(C)=O	0.0	87.8*	-138.0	20.4	?	-0.1
c1ccc2c(c1)CCCN2Cc1nnc2n1CCCCC2	0.0	-0.7	78.1	5.4	60.6*	76.9*
COc1ccc(CNC(=O)CS(=O)Cc2nc(-c3ccc(OC)c(OC)c3)oc2C)cc1 (stereo unspecified)	-0.6	98.9*	0.3	-5.7	-1.9	5.7
COc1ccc(C(=O)N/N=C/c2ccc(OC)c(CSc3ccccn3)c2)cc1	-0.1	99.2*	6.4	-0.3	-0.8	-14.4
O=C(O)c1c(C(=O)O)c(-c2ccc(Cl)c(Cl)c2)n2c1CSC2	0.2	97.4*	25.4	-3.2	-0.9	15.2
OCCNc1nc(Nc2cccc(O)c2)nc2ccccc12	0.0	95.1*	-8.4	25.5	-11.4	-19.6
O=C(O)c1ccccc1NC(=S)NC(=O)c1cccc2ccccc12	0.0	97.9*	30.8	18.2	6.8	7.9
COc1ccccc1N(C)S(=O)(=O)c1ccc(C)c(C(=O)NCc2ccccn2)c1	-0.1	-1.0	-7.6	nt	nt	nt
CCSc1nc2nccnc2c(=O)[nH]1	nt	nt	30.7	nt	nt	nt
O=C(NNC(=O)C1CCCCC1)c1ccc(Br)cc1	0.0	-6.2	7.2	2.5	-8.0	2.1
COc1ccc(-[n+]2c(C)cc(/C=C3\Sc4ccccc4N3C)cc2C)cc1	0.1	94.9*	-195.5	-12.0	0.2	-2.2
O=C1c2sc3nc4n(c(=O)c3c2CCC1Br)CCCCC4 (stereo unspecified)	0.2	82.4*	16.6	-1.1	0.3	-2.6
O=C(N/N=C1\CCCc2c1[nH]c1ccc([N+](=O)[O-])cc21)c1ccncc1	-0.1	-8.1	nt	-0.6	13.4	-7.4
Cc1cccc(N(CC(N)=O)C2SC(=O)N(c3ccccc3)C2=O)c1 (stereo unspecified)	-0.2	3.6	40.9*	-0.2	5.1	-12.3
CC(=O)C1=C(O)C(=O)N(c2ccc(O)cc2)C1c1cccc([N+](=O)[O-])c1 (stereo unspecified)	0.0	83.1*	4.8	7.1	1.6	1.1
CS(=O)(=O)N1CCN(c2ccc(NC(=O)C(c3ccccc3)c3ccccc3)cc2)CC1	-0.1	-4.9	12.6	-35.7	-3.1	-10.7
CN1C=CC=C/C1=C1\SC(=S)N(CC(=O)O)C1=O	0.0	55.2	34.5	12.8	5.0	11.1
CCOC(=O)Nc1sc(NS(=O)(=O)c2ccccc2)nc1C	0.0	97.8*	27.3	14.3	-9.5	12.0
Cc1ccccc1-n1c(C)cc(/C=C2/C(=N)N3C(c4ccccc4)=CSC3=NC2=O)c1C	0.0	-0.5	-32.5	5.7	86.0	18.6*
COc1ccc([C@@H]2C[C@H]3[C@@H](CN2S(=O)(=O)c2ccccc2)C(=O)C[C@@H](c2ccccc2)N3S(=O)(=O)c2ccc(C)cc2)cc1	nt	nt	17.8	nt	nt	nt
S=c1[nH]nc(-c2cccc(Cl)c2)n1/N=C/c1ccco1	0.0	97.1*	nt	-3.8	13.5	13.4
COC(=O)CNc1c(-c2ccccc2)nc2ccc(Br)cn12	-0.1	98.7*	10.4	-3.5	11.0	-1.5
SMILES	Efflux pump inh	ALR inh	PABP1 MLLE inh	UBC9 SUMO inh	eIF4H inh	PABP FP inh
CN(C)S(=O)(=O)c1cccc(NC(=O)COC(=O)/C=C/c2ccc(Br)o2)c1	0.1	1.8	-4.3	24.0	?	39.1*
O=C(O)CCc1ccc(S(=O)(=O)Nc2cc(C(F)(F)F)ccc2N2CCCC2)cc1	nt	nt	5.5	nt	nt	nt
O=C(O)[C@H]1CCCC[C@H]1C(=O)Nc1ccc(S(=O)(=O)N2CCOCC2)cc1	0.0	-4.9	-10.0	10.5	3.4	-1.3
Cc1ccc(C)c(NC(=O)CSc2c(C)n[nH]c2C)c1	-0.1	95.9*	25.6	7.4	-1.6	-14.2
CC1=CC(C)C2(COC(c3ccc[n+](C)c3)OC2)C(C)C1 (stereo unspecified)	nt	nt	-133.7	-1.9	-2.5	58.7*
COc1cc(NC(=O)c2ccco2)c(C(=O)OCC(=O)c2c[nH]c3ccccc23)cc1OC	0.1	8.5	-39.1	17.4	3.8	1.4
O=C(/C=C/c1ccc2c(c1)OCO2)c1ccc(F)cc1	nt	5.5	9.6	1.1	1.9	-8.5
NC(=O)c1nc(C(=O)N2CCCCC2)c2ccccc2n1	-0.1	0.2	15.7	nt	nt	nt
COc1ccc2c(c1)cc(C(=O)N[C@H](C(=O)N1CCC(C(=O)O)CC1)C(C)C)n2C	0.0	-5.2	5.5	27.3	-6.4	1.2
CN(CCNC(=O)C1(O)c2ccccc2NC(=O)N1c1ccccc1)Cc1ccccc1 (stereo unspecified)	0.2	-4.8	0.6	14.9	-7.6	-5.2
COc1ccccc1NC(=O)Cn1cnc2sc(C(=O)Nc3cc(OC)c(OC)c(OC)c3)c(C)c2c1=O	-0.1	-3.8	14.4	0.0	-4.9	-9.3
O=C1CCc2cc(S(=O)(=O)NC(Cc3ccccc3)C(=O)N3CCN(c4ccccn4)CC3)ccc2N1 (stereo unspecified)	-0.4	nt	-18.7	-1.4	-3.3	2.0
COc1cc(/C(C)=N/N2CCN(c3ccccc3OC)CC2)ccc1O	0.0	98.9*	6.3	-7.3	-12.1	7.7
Cc1cc(C)c(C(=O)CSc2nnc(C)c(=O)[nH]2)cc1C	-0.1	94.6*	-49.7	10.8	-0.4	-11.6
CC1(C)CC(NC(=O)C2CCN(S(=O)(=O)c3ccc(Cl)c(C(F)(F)F)c3)CC2)CC(C)(C)N1	nt	nt	5.3	nt	nt	nt
Cc1cc2ncn(C(=O)c3ccc(F)cc3)c2cc1C	-0.1	97.7*	-10.6	-9.2	-2.0	0.4
CC(C)C(=O)NCCSc1c[nH]c2ccccc12	0.3	99.1*	15.1	-2.7	-9.1	-9.0
C[C@H]1CN[C@H](CCO)/C1=C\c1ccccc1	nt	nt	-6.7	nt	nt	nt
CCCc1cc(=O)[nH]c(Nc2ccc(N3CCCCC3)cc2)n1	-0.1	97.7*	0.8	-17.9	-4.8	-0.1
S=C(Nc1ccccc1)N1CCn2c(nc3ccccc32)C1	0.0	2.7	-65.4	-4.4	-19.2	-6.0
CCOc1cc(N2CCOCC2)c(OCC)cc1NS(=O)(=O)c1ccc(Cl)s1	0.3	-1.4	15.6	-5.1	97.4*	26.4
CC(C)CCNC(=O)CCCc1ccccc1	-0.1	-9.6	-11.1	11.0	16.6	6.4
CN(C)/N=C/c1ccc(Sc2ccccc2[N+](=O)[O-])o1	0.3	92.0*	21.5	-10.0	-12.5	-5.4
O=C1OC(c2ccc(F)cc2)=C/C1=C\c1ccc([N+](=O)[O-])o1	1.0	-9.5	nt	51.5*	?	-6.1
CCn1c(Sc2ccc([N+](=O)[O-])cn2)nnc1-c1ccco1	0.0	-4.8	-13.6	18.3	-7.1	-1.0
